These results are taken from PubChem BioAssay (NCI).

Among the test systems are RPMI-8226 leukemia; OVCAR-8 ovarian; OVCAR-5 ovarian; OVCAR-4 ovarian; SK-OV-3 ovarian; IGROV1 ovarian; OVCAR-3 ovarian; HS 578T breast; NCI/ADR-RES ovarian; T-47D breast; BT-549 breast; MDA-MB-435 melanoma; SW-620 colon; MCF7 breast; HCT-116 colon; HCC-2998 colon; KM12 colon.
Holding throughout (test): NCI-60 one-dose screen, 48 h (100 = growth as untreated, 0 = no growth, -100 = all killed)
What all share (conditions): 10 µM unless noted

The panel holds about 83,000 compounds, 20% with a hit somewhere; the sample as a whole holds those more often.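 Percent growth is the endpoint: 0 to 100 indicates growth inhibition (40 means 60% inhibition), 0 means no net growth, and negative values indicate cell death.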 Unmarked numbers belong to inactive results. The source made the active and inactive calls. The calls were made as follows: active = growth percent below 10; inactive = the rest.

Take `COc1ccc(Nc2ccnc(NCCCNc3ccnc4cc(Cl)ccc34)n2)cc1`: the growth is -60.5% (active) in the experiment on RPMI-8226 leukemia; 5.52% (active) in the experiment on OVCAR-8 ovarian; -19.9% (active) with OVCAR-5 ovarian; 11.8% with OVCAR-4 ovarian; -5.22% (active) with SK-OV-3 ovarian; 21.7% with IGROV1 ovarian. Besides, the growth was -84.5% (active) with OVCAR-3 ovarian; -52.2% (active) in the experiment on HS 578T breast; 35.4% in the experiment on NCI/ADR-RES ovarian; -51.8% (active) in the experiment on T-47D breast; -16.8% (active) with BT-549 breast; -94.7% (active) with MDA-MB-435 melanoma. In addition, the growth was -48.7% (active) in the experiment with SW-620 colon, -2.74% (active) with MCF7 breast and -100% (active) in the experiment with HCT-116 colon.
For the compound `CN=C(NC)N/N=C(C)\C=N\NC(=NC)NC`, the growth with RPMI-8226 leukemia was 127%; in the experiment with OVCAR-8 ovarian, 102%; in the experiment on OVCAR-5 ovarian, 116%; in the experiment with OVCAR-4 ovarian, 112%; in the experiment with SK-OV-3 ovarian, 101%; in the experiment with IGROV1 ovarian, 112%. For the same compound, the growth in the experiment with OVCAR-3 ovarian is 107%; in the experiment on HS 578T breast it was 102%; in the experiment with NCI/ADR-RES ovarian it was 107%; in the experiment on T-47D breast, 109%; in the experiment on BT-549 breast it was 110%; with MDA-MB-435 melanoma it was 104%. For the same compound, the growth with SW-620 colon is 99.5%; in the experiment on MCF7 breast, 104%; in the experiment with HCT-116 colon, 105%; in the experiment on HCC-2998 colon, 110%.
For the compound `O=C(Nc1cccc(-n2cc(-c3ccncc3)c(-c3ccc(O)c(Cl)c3)n2)c1)Nc1ccc(Cl)c(C(F)(F)F)c1`, the growth in the experiment on RPMI-8226 leukemia was -27.4% (active); with OVCAR-8 ovarian, -44.7% (active); in the experiment on OVCAR-5 ovarian, 39.4%; in the experiment with OVCAR-4 ovarian it was -5.46% (active); with SK-OV-3 ovarian, 4.82% (active); in the experiment with IGROV1 ovarian, -20.9% (active). The growth is -21.1% (active) in the experiment with OVCAR-3 ovarian; -0.107% (active) in the experiment with HS 578T breast; 11.3% with NCI/ADR-RES ovarian; -10% (active) in the experiment on T-47D breast; -12.6% (active) with BT-549 breast; -61.6% (active) with MDA-MB-435 melanoma. Besides, the growth in the experiment on SW-620 colon was 8.96% (active); in the experiment on MCF7 breast, -7.24% (active); in the experiment with HCT-116 colon, -8.62% (active); in the experiment with HCC-2998 colon it was 14.7%; in the experiment with KM12 colon, -25.2% (active).
For the compound `CC(C)c1ccc(C(=O)Nc2sc3c(CN(C)C)c(O)ccc3c2C(N)=O)cc1`, the growth was -31.8% (active) in the experiment on RPMI-8226 leukemia; 51.5% with OVCAR-8 ovarian; 59.4% with OVCAR-5 ovarian; 48.5% in the experiment with OVCAR-4 ovarian; 70.6% with SK-OV-3 ovarian; 27.3% in the experiment with IGROV1 ovarian. Further, the growth was 62.7% in the experiment with OVCAR-3 ovarian; 69.1% in the experiment on HS 578T breast; 51.6% in the experiment with NCI/ADR-RES ovarian; 54.2% with T-47D breast; 64.4% in the experiment on BT-549 breast; 63% in the experiment with MDA-MB-435 melanoma. The growth with SW-620 colon is -37.8% (active); with MCF7 breast, -16.2% (active); in the experiment on HCT-116 colon, -46.5% (active).
Regarding `COc1cc2c(cc1OCCCCCn1c(-c3ccc(OCc4ccccc4)cc3)nc3cc(N4CCOCC4)ccc31)N=C[C@@H]1CCCN1C2=O`, the growth is 19.4% in the experiment with RPMI-8226 leukemia; 21.2% in the experiment with OVCAR-8 ovarian; 9.51% (active) with OVCAR-5 ovarian; 21.4% with OVCAR-4 ovarian; 35.3% in the experiment on SK-OV-3 ovarian; -58.7% (active) in the experiment with IGROV1 ovarian. For the same compound, the growth is 4.07% (active) in the experiment with OVCAR-3 ovarian; 12.4% with HS 578T breast; 23.8% in the experiment with NCI/ADR-RES ovarian; 19% with T-47D breast; 1.75% (active) with BT-549 breast; -9.74% (active) in the experiment on MDA-MB-435 melanoma. The growth in the experiment with SW-620 colon is 0% (active); in the experiment on MCF7 breast, -3.99% (active); in the experiment on HCT-116 colon, 2.97% (active); in the experiment with HCC-2998 colon, 4.97% (active).
Take `COc1ccc2[nH]cc(/C=C3/C(=O)Nc4ccc(F)cc43)c2c1`: the growth is 62.4% with RPMI-8226 leukemia; 84.1% in the experiment with OVCAR-8 ovarian; 88.5% with OVCAR-5 ovarian; 75.6% in the experiment with OVCAR-4 ovarian; 104% in the experiment on SK-OV-3 ovarian; 98.2% in the experiment with IGROV1 ovarian. In addition, the growth with OVCAR-3 ovarian is 108%; in the experiment with HS 578T breast, 72.6%; with NCI/ADR-RES ovarian it was 84.9%; with T-47D breast, 92.2%; with BT-549 breast it was 134%; with MDA-MB-435 melanoma, 93.8%. For the same compound, the growth with SW-620 colon is 101%; with MCF7 breast it was 56.3%; in the experiment with HCT-116 colon, 86%; in the experiment on HCC-2998 colon it was 93%.
In the case of `CCc1[nH]nc(-c2ccc(OC)cc2)c1-c1ccccc1OCCN(CC)CC`, the growth is 97.5% in the experiment on RPMI-8226 leukemia; 107% with OVCAR-8 ovarian; 92.6% in the experiment with OVCAR-5 ovarian; 91.4% with OVCAR-4 ovarian; 91.8% in the experiment with SK-OV-3 ovarian; 98.6% in the experiment on IGROV1 ovarian. Also, the growth in the experiment on OVCAR-3 ovarian is 104%; in the experiment on HS 578T breast, 99.4%; in the experiment with NCI/ADR-RES ovarian, 100%; in the experiment on T-47D breast it was 97.4%; in the experiment with BT-549 breast, 87.7%; in the experiment with MDA-MB-435 melanoma, 101%. Moreover, the growth is 104% in the experiment on SW-620 colon, 93.2% in the experiment on MCF7 breast, 83.9% in the experiment with HCT-116 colon and 103% in the experiment with HCC-2998 colon.
`CCCCCCCCSc1ncnc2c1ncn2CO`: the growth was 60.7% in the experiment on RPMI-8226 leukemia; 90.4% in the experiment on OVCAR-8 ovarian; 103% in the experiment with OVCAR-5 ovarian; 60.3% in the experiment on OVCAR-4 ovarian; 83.1% with SK-OV-3 ovarian; 93.3% in the experiment with IGROV1 ovarian. In addition, the growth in the experiment with OVCAR-3 ovarian is 78.2%; in the experiment with HS 578T breast, 95.6%; in the experiment with NCI/ADR-RES ovarian, 86.8%; with T-47D breast, 62%; in the experiment on BT-549 breast, 84.6%; with MDA-MB-435 melanoma, 82.6%. Also, the growth was 93.8% in the experiment on SW-620 colon; 75.7% with MCF7 breast; 66.8% with HCT-116 colon; 109% in the experiment on HCC-2998 colon; 88.2% in the experiment on KM12 colon.
In the case of `c1cnc2n[nH]c(Nc3ncnc4c3sc3ncccc34)c2c1`, the growth in the experiment on RPMI-8226 leukemia was 88.1%; with OVCAR-8 ovarian, 96.8%; in the experiment on OVCAR-5 ovarian, 93.2%; with OVCAR-4 ovarian, 102%; with SK-OV-3 ovarian it was 102%; in the experiment on IGROV1 ovarian, 109%. Besides, the growth in the experiment with OVCAR-3 ovarian is 111%; in the experiment on HS 578T breast it was 117%; with NCI/ADR-RES ovarian, 104%; with T-47D breast, 93.5%; with BT-549 breast, 106%; in the experiment on MDA-MB-435 melanoma it was 101%. The growth in the experiment on SW-620 colon was 101%; with MCF7 breast, 91.3%; in the experiment with HCT-116 colon, 96.2%; in the experiment on HCC-2998 colon, 108%.
`S=c1[nH]nc2sc3ccccc3n12`: the growth in the experiment with RPMI-8226 leukemia is 105%; with OVCAR-8 ovarian, 107%; with OVCAR-5 ovarian, 108%; in the experiment on OVCAR-4 ovarian, 103%; in the experiment with SK-OV-3 ovarian, 109%; in the experiment with IGROV1 ovarian it was 96.9%. The growth was 119% in the experiment with OVCAR-3 ovarian; 114% with HS 578T breast; 112% with NCI/ADR-RES ovarian; 101% in the experiment on T-47D breast; 116% in the experiment with BT-549 breast; 118% in the experiment on MDA-MB-435 melanoma. The growth with SW-620 colon was 105%; in the experiment on MCF7 breast, 98.4%; in the experiment with HCT-116 colon, 102%; with HCC-2998 colon, 109%.
